# Inconclusive results are not listed. Activity calls are given as the source filed them. Unless noted, calls follow the shape of the dose curve; as a rule, active = well fitted curve in the direction sought with a large enough effect; inconclusive = small, poorly fitted or top-dose-only effect, or another doubt; inactive = no such curve, though single readings can be large; an effect the other way counts as inactive or inconclusive.
# Columns and labels:
# [1] = Quantitative High-Throughput drug screen in 47 multiple myeloma cell lines against the NCATS MIPE library collection: RPMI8226_ATCC cell viability assay (AID 1919871); also: nearly all actives have a fitted effect of over 30% in size; also: potency is read from the fitted curve at half-maximal effect
# Procedure, shortened: (§1)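 ATP-based luminescence (CellTiter-Glo, 5 min RT incubation) quantified surviving cells following two days' treatment with MIPE 4.0 agents at 37 °C, 5% CO2.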
# [2] = Quantitative High-Throughput drug screen in 47 multiple myeloma cell lines against the NCATS MIPE library collection: OPM2_DSMZ cell viability assay (AID 1919872); also: nearly all actives have a fitted effect of over 30% in size; also: potency is read from the fitted curve at half-maximal effect
# Procedure, shortened: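 CellTiter-Glo luminescence (ATP) after 48 h compound exposure, 37C/5% CO2; 500 cells/well; MIPE 4.0 approved/investigational drugs pinned in; DMSO = 100%, media only = 0% viability.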
# [3] = Quantitative High-Throughput drug screen in 47 multiple myeloma cell lines against the NCATS MIPE library collection: KMS11_JCRBsus cell viability assay (AID 1919873); also: nearly all actives have a fitted effect of over 50% in size; also: potency is read from the fitted curve at half-maximal effect
# Procedure, shortened: as §1
# [4] = Quantitative High-Throughput drug screen in 47 multiple myeloma cell lines against the NCATS MIPE library collection: KMS28BM_JCRB cell viability assay (AID 1919874); also: nearly all actives have a fitted effect of over 35% in size; also: potency is read from the fitted curve at half-maximal effect
# Procedure, shortened: as §1
# [5] = qHTS for identification of novel therapeutic agents for treatment of microphthalmiaassociated transcription factor (MiT) renal cell carcinoma (RCC) (AID 1963991); conditions: CellTiter-Glo, 48 h, stronger effect = lower value
# Procedure, shortened: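 Three TFE3-fusion RCC lines (UOK109, UOK124, UOK145), 500 cells/well in complete medium, were treated with MIPE 4.0 compounds for 48 hours at 37 C. Viability was by CellTiter-Glo luminescence, normalized to DMSO (100%) and empty wells (0%); curves fitted over 11 concentrations.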
# [6] = qHTS drug screen for cell cycle checkpoint inhibitors in PARPi-resistant BRCA-mutant ovarian cancer cell lines. (AID 1963452; calls by dose curve); conditions: PEO1/OlaR viability, CellTiter-Glo luminescence, 96 h, stronger effect = lower value
# Procedure, shortened: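 PEO1, PEO4 and PEO1/OlaR ovarian cancer cells, 600 per well, exposed 96 h at 37C to a dilution series. Viability read by CellTiter-Glo luminescence, normalized to DMSO and empty wells; activity summarized as Z-AUC.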
# [7] = target: Cytochrome P450 3A4 (Homo sapiens) (UniProt P08684); test: qHTS for inhibitors of CYP3A4 against the NCATS DSHEA and TCM libraries (AID 1919971);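 also: % is scaled to controls: 0 for no effect and ±100 for the full control effect; inhibition lowers luminescence from luciferin made by CYP3A4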
# Cytochrome P450 3A4 (Homo sapiens), sequence (P08684 whole entry, looked up, canonical isoform): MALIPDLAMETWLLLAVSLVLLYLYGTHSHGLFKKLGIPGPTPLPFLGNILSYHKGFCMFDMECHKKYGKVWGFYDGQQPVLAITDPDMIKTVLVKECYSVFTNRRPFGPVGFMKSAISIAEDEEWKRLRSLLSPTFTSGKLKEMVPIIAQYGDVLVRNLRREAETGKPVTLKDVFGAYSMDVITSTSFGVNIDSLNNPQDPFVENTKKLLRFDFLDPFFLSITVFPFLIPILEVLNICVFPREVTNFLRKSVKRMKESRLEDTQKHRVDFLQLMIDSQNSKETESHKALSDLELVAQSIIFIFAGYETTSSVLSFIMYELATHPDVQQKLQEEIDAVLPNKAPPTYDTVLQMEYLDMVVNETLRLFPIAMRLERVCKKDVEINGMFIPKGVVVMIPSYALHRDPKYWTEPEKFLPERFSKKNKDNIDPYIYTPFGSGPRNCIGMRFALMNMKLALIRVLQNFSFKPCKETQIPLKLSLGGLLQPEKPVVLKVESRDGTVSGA
# Procedure, shortened: (§2)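 Isoform-specific enzyme and substrate levels; enzyme-free wells as background. Reaction: 1x NADPH regenerating system, 30-45 min, room temperature, shielded from light; luminescent detection reagent added, 30 min.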
# [8] = target: Cytochrome P450 2D6 (Homo sapiens) (UniProt P10635); test: qHTS for inhibitors of CYP2D6 against the NCATS DSHEA and TCM libraries (AID 1919972); also: % is scaled to controls: 0 for no effect and ±100 for the full control effect
# Cytochrome P450 2D6 (Homo sapiens), sequence (P10635 whole entry, looked up): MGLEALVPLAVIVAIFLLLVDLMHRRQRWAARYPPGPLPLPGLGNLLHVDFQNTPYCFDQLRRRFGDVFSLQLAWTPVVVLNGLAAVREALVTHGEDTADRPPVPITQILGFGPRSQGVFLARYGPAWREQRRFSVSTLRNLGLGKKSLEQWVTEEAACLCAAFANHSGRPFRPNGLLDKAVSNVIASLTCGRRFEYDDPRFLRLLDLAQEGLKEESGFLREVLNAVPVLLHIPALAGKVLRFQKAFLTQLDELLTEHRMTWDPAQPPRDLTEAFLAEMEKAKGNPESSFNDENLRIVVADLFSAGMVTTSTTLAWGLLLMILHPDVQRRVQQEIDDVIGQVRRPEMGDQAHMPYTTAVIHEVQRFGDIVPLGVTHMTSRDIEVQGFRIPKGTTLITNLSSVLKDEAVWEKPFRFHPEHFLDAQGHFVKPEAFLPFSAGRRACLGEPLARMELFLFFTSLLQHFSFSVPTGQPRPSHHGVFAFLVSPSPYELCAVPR
# Procedure, shortened: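 qHTS, concentration–response format with most substances from 19.5 nM. CYP2D6 + pro-luciferin substrate, 15 min with compound, then 1x NADPH regen, 30–45 min RT dark. Glo detection 30 min, luminescence. Quinidine control.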
# [9] = target: Cytochrome P450 2C9 (Homo sapiens) (UniProt P11712); test: qHTS for inhibitors of CYP2C9 against the NCATS DSHEA and TCM libraries (AID 1919973);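 also: luminogenic pro-luciferin CYP2C9 substrate turned into luciferin with NADPH regeneration; series mostly up to about 34 µM; % is scaled to controls: 0 for no effect and ±100 for the full control effect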
# Cytochrome P450 2C9 (Homo sapiens), sequence (P11712 whole entry, looked up): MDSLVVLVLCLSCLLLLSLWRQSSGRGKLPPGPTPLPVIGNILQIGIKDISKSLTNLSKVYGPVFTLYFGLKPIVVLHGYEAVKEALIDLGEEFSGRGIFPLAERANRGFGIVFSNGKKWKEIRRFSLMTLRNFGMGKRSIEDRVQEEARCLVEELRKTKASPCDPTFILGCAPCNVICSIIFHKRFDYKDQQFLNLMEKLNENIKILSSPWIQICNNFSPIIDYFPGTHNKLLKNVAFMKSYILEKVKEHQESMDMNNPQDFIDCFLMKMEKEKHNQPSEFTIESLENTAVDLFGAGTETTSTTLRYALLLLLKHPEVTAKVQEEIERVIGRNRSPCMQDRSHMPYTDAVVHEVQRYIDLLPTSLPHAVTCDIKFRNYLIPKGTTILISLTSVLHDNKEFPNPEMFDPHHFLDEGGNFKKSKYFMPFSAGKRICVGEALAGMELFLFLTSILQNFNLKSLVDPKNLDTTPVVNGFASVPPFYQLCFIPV
# Procedure, shortened: as §2
# [10] = target: Cytochrome P450 2C19 (Homo sapiens) (UniProt P33261); test: qHTS for inhibitors of CYP2C19 against the NCATS DSHEA and TCM libraries (AID 1919974); conditions: CYP2C19 enzyme inhibition, luminescence qHTS;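 also: luminescence from luciferin released by CYP2C19 oxidation of a pro-luciferin substrate; potency is read from the fitted curve at half-maximal effect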
# Cytochrome P450 2C19 (Homo sapiens), sequence (P33261 whole entry, looked up): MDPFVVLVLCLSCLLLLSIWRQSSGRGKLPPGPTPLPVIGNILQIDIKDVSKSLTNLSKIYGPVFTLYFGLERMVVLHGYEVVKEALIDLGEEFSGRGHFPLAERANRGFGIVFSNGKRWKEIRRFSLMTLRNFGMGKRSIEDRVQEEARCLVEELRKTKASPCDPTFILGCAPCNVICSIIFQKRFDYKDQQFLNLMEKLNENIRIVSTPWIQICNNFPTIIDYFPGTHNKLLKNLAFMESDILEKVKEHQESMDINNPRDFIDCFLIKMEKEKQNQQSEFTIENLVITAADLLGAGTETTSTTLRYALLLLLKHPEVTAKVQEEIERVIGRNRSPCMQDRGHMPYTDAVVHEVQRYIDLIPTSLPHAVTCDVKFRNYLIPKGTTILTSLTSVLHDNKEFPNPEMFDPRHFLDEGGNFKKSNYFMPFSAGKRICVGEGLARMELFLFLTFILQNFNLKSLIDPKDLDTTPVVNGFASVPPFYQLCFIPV
# Procedure, shortened: as §2
# [11] = KB-3-1 P-gp reporter qHTS against the NCATS DSHEA and TCM libraries (AID 1919975); also: 0% is about no effect
# Procedure, shortened: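 72 h exposure of KB-3-1 cells (DMEM, 10% FBS) to DSHEA/TCM samples, concentration-response; cell viability measured as CellTiter-Glo luminescence after 30 min at room temperature.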
# [12] = qHTS Counterscreen for compound interference against the NCATS DSHEA and TCM libraries (AID 1919978); conditions: firefly luciferase detection reagent interference, luminescence; also: % of control where 0% means no effect
# Procedure, shortened: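 Read-out is luminescence after 30 min at RT with luciferin detection reagent. Before that, compounds (19.5 nM to 39.8 uM final) sat 15 min at RT with 1 uM D-luciferin or 100 mM potassium phosphate buffer. PTC124 served as intraplate control.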
# [13] = Dual reporter qHTS for agonist of Pregnane X Receptor (hPXR) against the NCATS DSHEA and TCM libraries: Fluorescence readout (AID 1920058); also: 0% is about no effect
# Procedure, shortened: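 In this qHTS counter-read, reporter-bearing HepG2 cells in charcoal-stripped serum received substances for approximately 24 h before viability was assessed fluorometrically with CellTiter-Fluor.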
# [14] = target: Nuclear receptor subfamily 1 group I member 2 (Homo sapiens) (UniProt O75469); test: Dual reporter qHTS for antagonist of Pregnane X Receptor (hPXR) against the NCATS DSHEA and TCM libraries: Luminescence Readout (AID 1920060);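 also: HepG2 cells carrying hPXR luciferase reporter stimulated with rifampicin at 2 µM; 0% is about no effect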
# Nuclear receptor subfamily 1 group I member 2 (Homo sapiens), sequence (O75469 whole entry, looked up): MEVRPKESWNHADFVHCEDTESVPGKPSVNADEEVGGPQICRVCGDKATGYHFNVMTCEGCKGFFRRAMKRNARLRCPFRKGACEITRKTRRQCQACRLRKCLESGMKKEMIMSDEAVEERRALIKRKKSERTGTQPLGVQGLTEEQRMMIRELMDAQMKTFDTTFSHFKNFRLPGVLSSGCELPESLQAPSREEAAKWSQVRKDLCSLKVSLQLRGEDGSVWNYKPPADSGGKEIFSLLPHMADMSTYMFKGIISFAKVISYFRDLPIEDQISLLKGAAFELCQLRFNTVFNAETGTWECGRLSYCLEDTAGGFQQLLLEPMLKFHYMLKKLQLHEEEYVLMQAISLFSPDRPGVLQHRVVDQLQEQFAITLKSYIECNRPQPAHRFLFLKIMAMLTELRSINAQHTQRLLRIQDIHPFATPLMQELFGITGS
# Procedure, shortened: (§3)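 hPXR-Luc HepG2 cells exposed 24 h at 37 C to compounds with 2 uM rifampicin in antagonist mode; luciferase luminescence measured by ONE-Glo, with CellTiter-Fluor viability read beforehand.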
# [15] = Dual reporter qHTS for antagonist of Pregnane X Receptor (hPXR) against the NCATS DSHEA and TCM libraries: Fluorescence Readout (AID 1920061); also: 0% is about no effect
# Procedure, shortened: as §3
# [16] = target: Nuclear receptor subfamily 1 group I member 2 (Homo sapiens) (UniProt O75469); test: Dual reporter qHTS for agonist of Pregnane X Receptor (hPXR) against the NCATS DSHEA and TCM libraries: Luminescence readout (AID 1920059); also: 0% is about no effect
# Procedure, shortened: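 Luminescent PXR reporter read (ONE-Glo) after a CellTiter-Fluor viability read, following 24 h, 37C treatment of HepG2 cells stably carrying hPXR-Luc.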
# [17] = TFE3-RCC UOK109 viability, measured here: UOK109 Z-AUC
# [18] = TFE3-RCC viability, measured here: UOK124 Z-AUC
# [19] = TFE3-RCC viability, measured here: UOK145 Z-AUC
# [20] = measured here: PEO1 parental Z-AUC
compound,measurement,setting,value
NC1CCC(Nc2nc(Nc3ccc(C(=O)N4CCCCC4)cc3)c3ncn(-c4cccc(F)c4)c3n2)CC1 (stereo not given),Potency,[1],inactive
same,Potency,[2],inactive
same,Potency,[3],inactive
same,Potency,[4],inactive
same,z-score,[5]; [17],0.32
same,z-score,[5]; [18],0.539
same,z-score,[5]; [19],0.657
COC1CCC(N(C(=O)C2CCC(C)CC2)c2cc(C3=CCCCC3)sc2C(=O)O)CC1 (stereo not given),Potency,[1],inactive
same,Potency,[2],inactive
same,Potency,[4],inactive
same,Z-AUC,[6],-0.412 (inactive)
same,Z-AUC,[6]; [20],-0.941
same,Z-AUC,[6]; measured here: PEO4 Z-AUC,-0.935
same,z-score,[5]; [17],0.459
same,z-score,[5]; [18],1.37
same,z-score,[5]; [19],0.333
O=C1NC(=O)C(=Cc2cccc(C(F)(F)F)c2)S1,Potency,[1],7.43 µM (active)
same,Potency,[2],inactive
same,Potency,[4],inactive
COc1ccc(-c2coc3cc(O)ccc3c2=O)cc1,Potency,[1],inactive
same,Potency,[2],inactive
same,Potency,[3],18.7 µM (active)
same,outcome,[7],inactive
same,outcome,[8],inactive
same,outcome,[9],inactive
same,Potency,[10],14.1 µM (active)
same,outcome,[11],inactive
same,max response,[12],-1.37% (inactive)
same,outcome,[13],inactive
same,outcome,[14],inactive
same,outcome,[15],inactive
same,z-score,[5]; [17],0.416
same,z-score,[5]; [18],0.783
same,z-score,[5]; [19],0.452
COc1cccc([C@@H](C)NCCCc2ccccc2Cl)c1,Potency,[1],inactive
same,Potency,[2],inactive
same,Potency,[4],inactive
same,Z-AUC,[6],0.861 (inactive)
same,Z-AUC,[6]; [20],1.12
same,Z-AUC,[6]; measured here: PEO4 Z-AUC,0.597
CC(C)(C(=O)NCC(F)(F)C(F)(F)F)C(=O)N[C@@H]1C(=O)Nc2ccccc2-c2ccccc21,Potency,[1],inactive
same,Potency,[2],inactive
same,Potency,[4],inactive
same,Z-AUC,[6],0.455 (inactive)
same,Z-AUC,[6]; [20],0.706
same,Z-AUC,[6]; measured here: PEO4 Z-AUC,0.383
C[N+]1(C)[C@@H]2CC(OC(=O)[C@H](CO)c3ccccc3)C[C@H]1[C@H]1O[C@@H]12 (stereo not given in full),Potency,[1],inactive
same,Potency,[2],inactive
same,Potency,[3],inactive
same,Potency,[4],inactive
same,z-score,[5]; [17],0.318
same,z-score,[5]; [18],0.652
same,z-score,[5]; [19],0.553
CC(C)C(C)C=CC(C)C1CCC2C3=CC=C4CC(O)CCC4(C)C3CCC21C (stereo not given),Potency,[1],inactive
same,Potency,[2],inactive
same,Potency,[3],inactive
same,Z-AUC,[6],1.48 (inactive)
same,Z-AUC,[6]; [20],1.13
same,Z-AUC,[6]; measured here: PEO4 Z-AUC,1.32
same,z-score,[5]; [17],0.762
same,z-score,[5]; [18],0.655
same,z-score,[5]; [19],1.94
NS(=O)(=O)c1ccc(NC2=CC(=O)c3ccccc3C2=O)cc1,Potency,[1],inactive
same,Potency,[2],inactive
same,Potency,[4],inactive
same,Z-AUC,[6],-0.549 (inactive)
same,Z-AUC,[6]; [20],-0.888
same,Z-AUC,[6]; measured here: PEO4 Z-AUC,-0.629
COc1cccc2c1CCCC2CCCN1CCN(C2CCCCC2)CC1 (stereo not given),Potency,[1],14.8 µM (active)
same,Potency,[3],18.7 µM (active)
same,Potency,[4],18.7 µM (active)
same,Z-AUC,[6],0.972 (inactive)
same,Z-AUC,[6]; [20],0.889
same,Z-AUC,[6]; measured here: PEO4 Z-AUC,0.366
O=C(NCc1ccncc1)C12C[C@H]3C[C@@H](C1)CC(c1ccc(Cl)cc1)(C3)C2,Potency,[1],29.6 µM (active)
same,Potency,[3],14.8 µM (active)
same,Potency,[4],18.7 µM (active)
same,Z-AUC,[6],0.0323 (inactive)
same,Z-AUC,[6]; [20],0.866
same,Z-AUC,[6]; measured here: PEO4 Z-AUC,0.86
COc1cc2c(cc1OC)CN(CCc1ccc(NC(=O)c3cc(OC)c(OC)cc3NC(=O)c3cnc4ccccc4c3)cc1)CC2,Potency,[1],0.418 µM (active)
same,Potency,[2],inactive
same,Z-AUC,[6],0.969 (inactive)
same,Z-AUC,[6]; [20],1.41
same,Z-AUC,[6]; measured here: PEO4 Z-AUC,1.02
O=C(NCc1ccccc1)c1csc(Nc2ccncn2)n1,Potency,[1],20.9 µM (active)
same,Potency,[3],26.4 µM (active)
same,Potency,[4],18.7 µM (active)
same,Z-AUC,[6],-0.615 (inactive)
same,Z-AUC,[6]; [20],0.117
same,Z-AUC,[6]; measured here: PEO4 Z-AUC,0.922
CC=CC[C@@H](C)C(=O)[C@H]1C(=O)N[C@@H](C(C)C)C(=O)N(C)CC(=O)N(C)[C@@H](CC(C)C)C(=O)N[C@@H](C(C)C)C(=O)N(C)[C@@H](CC(C)C)C(=O)N[C@@H](C)C(=O)N[C@H](C)C(=O)N(C)[C@@H](CC(C)C)C(=O)N(C)[C@@H](CC(C)C)C(=O)N(C)[C@@H](C(C)C)C(=O)N1C,Potency,[1],13.2 µM (active)
same,Potency,[3],14.8 µM (active)
C=C1C(=O)[C@@]23C(CC[C@@H]1[C@H]2O)[C@@]12CO[C@]3(O)[C@@H](O)[C@@H]1C(C)(C)CC[C@@H]2O (stereo not given in full),Potency,[1],11.8 µM (active)
same,Potency,[3],2.96 µM (active)
same,Potency,[4],2.35 µM (active)
same,Z-AUC,[6],-0.857 (inactive)
same,Z-AUC,[6]; [20],-1.05
same,Z-AUC,[6]; measured here: PEO4 Z-AUC,-1.08
CCOC(=O)C1=C(N)Oc2ccc(Br)cc2C1C(C#N)C(=O)OCC (stereo not given),Potency,[1],26.4 µM (active)
same,Potency,[3],23.5 µM (active)
same,Potency,[4],20.9 µM (active)
same,Z-AUC,[6],1.64 (inactive)
same,Z-AUC,[6]; [20],1.22
same,Z-AUC,[6]; measured here: PEO4 Z-AUC,1.22
O=c1c(-c2ccc(O)cc2)coc2cc(O[C@@H]3O[C@H](CO)[C@H](O)[C@H](O)[C@H]3O)ccc12,Potency,[1],inactive
same,Potency,[3],inactive
same,Potency,[4],inactive
same,outcome,[7],inactive
same,outcome,[8],inactive
same,outcome,[11],inactive
same,max response,[12],1.56% (inactive)
same,outcome,[13],inactive
same,Potency,[16],inactive
same,outcome,[14],inactive
same,outcome,[15],inactive
same,z-score,[5]; [17],0.945
same,z-score,[5]; [18],2.11
same,z-score,[5]; [19],1.28
CNC1CCC(N(Cc2cccc(-c3ccncc3)c2)C(=O)c2sc3c(F)ccc(F)c3c2Cl)CC1 (stereo not given),Potency,[1],18.7 µM (active)
same,Potency,[3],9.35 µM (active)
same,Potency,[4],26.4 µM (active)
same,Z-AUC,[6],-0.961 (inactive)
same,Z-AUC,[6]; [20],-0.582
same,Z-AUC,[6]; measured here: PEO4 Z-AUC,-1.33
Cc1ccc(C(=O)Nc2cccc(C(F)(F)F)c2)cc1Nc1nc(-c2cccnc2)nc2c1cnn2C,Potency,[1],18.7 µM (active)
same,Potency,[2],16.6 µM (active)
same,Z-AUC,[6],0.462 (inactive)
same,Z-AUC,[6]; [20],0.182
same,Z-AUC,[6]; measured here: PEO4 Z-AUC,0.562
CC(=O)N(C)C1(c2ccccc2)CCN(CCC[C@]2(c3ccc(Cl)c(Cl)c3)CCCN(C(=O)c3ccccc3)C2)CC1,Potency,[1],23.5 µM (active)
same,Potency,[3],9.35 µM (active)
same,Potency,[4],20.9 µM (active)
N#CC(=C(N)Sc1ccccc1N)C(C#N)=C(N)Sc1ccccc1N,Potency,[1],10.5 µM (active)
same,Potency,[3],8.33 µM (active)
